# Data: PubChem BioAssay (NCATS)
# Results filed as inconclusive are left out. Calls of active or inactive are those of the source. Unless noted, calls come from the whole dose curve; as a rule, active = well fitted curve in the direction sought with a large enough effect; inconclusive = small, poorly fitted or top-dose-only effect, or another doubt; inactive = no such curve, though single readings can be large; an effect the other way counts as inactive or inconclusive.
# How the values were obtained:
# [1] = P-glycoprotein substrates identified in KB-3-1 adenocarcinoma cell line, qHTS therapeutic library screen (AID 1346986); note: nearly all actives have a fitted effect of over 60% in size;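 note: potency is the fitted concentration of half-maximal effect; potency is for cytotoxicity meaning loss of cell viability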
# How it was run: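 Counter-screen: cherry-picked hits retested in the KB pair and in HEK-293 pcDNA/MDR-19 cells ± tariquidar. Primary screen used 72 h CellTiter-Glo viability in KB-3-1 and KB-8-5-11.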
# [2] = Primary qHTS for inhibitors of nuclear receptor binding SET domain protein 2 (NSD2) in an isogenic RCH-ACV NSD2 p.E1099K mutant (9B) (AID 1645876); note: nearly all actives have a fitted effect of over 70% in size; note: potency is the fitted concentration of half-maximal effect
# [3] = Primary qHTS for inhibitors of nuclear receptor binding SET domain protein 2 (NSD2) in an RCH-ACV wild type WT cells (2C) (AID 1645877); note: nearly all actives have a fitted effect of over 70% in size; note: potency is the fitted concentration of half-maximal effect
# [4] = molecular target: Catechol O-methyltransferase (Homo sapiens) (UniProt P21964); assay: Confirmatory Screen for Target Class Profiling of Small Molecule Inhibitors of Methyltransferases (AID 1745852; calls by dose curve; note: potency is the fitted concentration of half-maximal effect; for activity change, negative = inhibition: % is set by controls: 0 for no effect and ±100 for the full control effect); conditions: MTase-Glo luminescence, SAH detection, recombinant enzyme; measured here: COMT max response; stronger effect = lower value
# Sequence of Catechol O-methyltransferase (Homo sapiens) (P21964 whole entry, looked up): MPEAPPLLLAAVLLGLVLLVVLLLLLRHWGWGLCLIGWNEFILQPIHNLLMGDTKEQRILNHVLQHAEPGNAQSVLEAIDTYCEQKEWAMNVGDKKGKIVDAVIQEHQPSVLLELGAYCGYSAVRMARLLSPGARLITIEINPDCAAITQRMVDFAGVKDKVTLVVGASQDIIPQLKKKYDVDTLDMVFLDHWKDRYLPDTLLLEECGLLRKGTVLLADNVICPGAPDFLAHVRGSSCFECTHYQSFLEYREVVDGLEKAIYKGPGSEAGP
# [5] = molecular target: Guanidinoacetate N-methyltransferase (Homo sapiens) (UniProt Q14353); assay: as above; conditions: activity change, negative = inhibition: at 57.3 µM (top of the series) unless noted
# [6] = molecular target: Nicotinamide N-methyltransferase (Homo sapiens) (UniProt P40261); assay: as above; conditions: MTase-Glo luminescence, SAH detection, recombinant enzyme; measured here: NNMT max response; stronger effect = lower value
# Sequence of Nicotinamide N-methyltransferase (Homo sapiens) (P40261 whole entry, looked up): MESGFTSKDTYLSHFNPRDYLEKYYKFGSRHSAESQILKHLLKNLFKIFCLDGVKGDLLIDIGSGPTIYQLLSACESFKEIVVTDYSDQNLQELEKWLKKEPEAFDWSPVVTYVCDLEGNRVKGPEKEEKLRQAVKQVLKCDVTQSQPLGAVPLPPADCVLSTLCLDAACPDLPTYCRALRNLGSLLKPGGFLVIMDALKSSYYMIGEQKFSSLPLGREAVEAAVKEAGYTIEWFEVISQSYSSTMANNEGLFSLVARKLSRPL
# [7] = molecular target: Phenylethanolamine N-methyltransferase (Homo sapiens) (UniProt P11086); assay: as above; conditions: MTase-Glo luminescence, SAH detection, recombinant enzyme; measured here: PNMT max response; stronger effect = lower value
# Sequence of Phenylethanolamine N-methyltransferase (Homo sapiens) (P11086 whole entry, looked up): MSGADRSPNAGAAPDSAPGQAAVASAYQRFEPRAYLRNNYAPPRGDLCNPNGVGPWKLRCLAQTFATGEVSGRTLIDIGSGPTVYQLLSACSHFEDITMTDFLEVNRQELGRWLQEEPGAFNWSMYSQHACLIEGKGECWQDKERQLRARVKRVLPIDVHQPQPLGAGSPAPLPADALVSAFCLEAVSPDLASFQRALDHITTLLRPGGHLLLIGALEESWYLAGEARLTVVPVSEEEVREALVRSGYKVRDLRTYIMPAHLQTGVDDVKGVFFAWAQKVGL
# [8] = molecular target: Glutathione peroxidase 1 (Homo sapiens) (UniProt P07203); assay: Primary qHTS Assay for Inhibitors of Recombinant Selenoprotein Glutathione Peroxidase 1 (GPX1) (AID 1845191); note: nearly all actives have a fitted effect of over 65% in size
# Sequence of Glutathione peroxidase 1 (Homo sapiens) (P07203 whole entry, looked up): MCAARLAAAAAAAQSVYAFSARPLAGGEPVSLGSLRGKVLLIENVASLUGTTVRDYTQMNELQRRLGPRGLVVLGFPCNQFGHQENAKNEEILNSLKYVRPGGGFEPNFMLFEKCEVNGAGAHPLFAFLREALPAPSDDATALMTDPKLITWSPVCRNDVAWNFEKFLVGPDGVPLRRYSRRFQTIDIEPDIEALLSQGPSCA
# How it was run: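 10 nM GPX1 + cpd, 30 min RT; start w/ 1 mM GSH, 0.5 mM cumene hydroperoxide, 0.5 mM NADPH, 100 nM GR, 0.01% BSA; buffer 50 mM Tris-HCl pH 7.5, 2 mM EDTA, 150 mM NaCl; Fl 340/450, 0 & 15 min.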
# [9] = molecular target: Calcium and integrin-binding protein 1 (Homo sapiens) (UniProt Q99828); assay: Primary qHTS for Identification of Calcium Integrin Binding Protein 1 (CIB1) Competitor (AID 1508620);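 note: GST tagged CIB1 binding a fluorescein labelled alphaIIb integrin peptide tracer; top concentration of the series differs between compounds; % is set by controls: 0 for no effect and ±100 for the full control effect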
# Sequence of Calcium and integrin-binding protein 1 (Homo sapiens) (Q99828 whole entry, looked up): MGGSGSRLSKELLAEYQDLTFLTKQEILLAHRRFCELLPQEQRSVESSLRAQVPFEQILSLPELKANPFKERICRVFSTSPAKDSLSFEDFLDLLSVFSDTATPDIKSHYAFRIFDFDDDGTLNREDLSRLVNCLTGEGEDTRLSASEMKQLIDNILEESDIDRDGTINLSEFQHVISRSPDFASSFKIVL
# How it was run: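 CIB1-GST (1 uM final) and compound incubated 15 min at room temperature before adding FITC-alphaIIb peptide tracer (100 nM final). Competition for binding read by fluorescence polarization (ex 480, em 540) after another 15 min at room temperature.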
# [10] = molecular target: N-terminal Xaa-Pro-Lys N-methyltransferase 1 (Homo sapiens) (UniProt Q9BV86); assay: Confirmatory qHTS for Inhibitors of N-terminal methyltransferase 1 (NTMT1): MTaseGlo Assay (AID 1645874); note: potency is the fitted concentration of half-maximal effect; nearly all actives have a fitted effect of over 65% in size
# Sequence of N-terminal Xaa-Pro-Lys N-methyltransferase 1 (Homo sapiens) (Q9BV86 whole entry, looked up): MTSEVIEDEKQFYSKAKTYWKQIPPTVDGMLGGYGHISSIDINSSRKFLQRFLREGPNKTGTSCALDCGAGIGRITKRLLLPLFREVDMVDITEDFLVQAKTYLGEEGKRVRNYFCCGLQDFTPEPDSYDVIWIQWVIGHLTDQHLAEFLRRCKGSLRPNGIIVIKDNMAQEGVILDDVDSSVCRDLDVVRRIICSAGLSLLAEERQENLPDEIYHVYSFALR
# How it was run: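 Preincubation of NTMT1 (125 nM) plus SAM (100 uM) with test compounds lasted 15 min; methylation of 1 uM SPKRIA then proceeded 30 min in the dark at room temperature. Luciferase signal reported SAH produced.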
structure (smiles),measurement,setting,value
Nc1ccc(-c2cnc(N)c(-c3ccc(Cl)cc3)c2)cn1,Potency,[1],inactive
same,Potency,[2],14600 nM (active)
same,Potency,[3],14600 nM (active)
same,activity,[4],-71.5%
same,"activity change, negative = inhibition",[5],-1.94%
same,activity,[6],-33.1%
same,activity,[7],-5.01%
COc1ccc(CCNCc2ccc(OCc3ccc(Cl)nc3)c(OC)c2)cc1OC,Potency,[1],inactive
same,Potency,[8],inactive
Nc1ccn([C@H]2O[C@@H](CO)[C@H](O)[C@H]2O)c(=O)n1,Potency,[1],3660 nM (active)
same,Potency,[2],20.6 nM (active)
same,Potency,[3],16.4 nM (active)
O=C(NCCc1c[nH]c2ccc(O)cc12)c1ccc2ccccc2c1O,Potency,[1],8200 nM (active)
same,Potency,[8],inactive
O=C(/C=C/c1nc2ccccc2[nH]1)c1c(-c2ccccc2)c2cc(Cl)ccc2[nH]c1=O,Potency,[1],7310 nM (active)
same,Potency,[2],1160 nM (active)
same,Potency,[3],1030 nM (active)
same,Potency,[8],inactive
O=C1NC(=O)/C(=C\c2ccc3nccc(-c4ccncc4)c3c2)S1,Potency,[1],1160 nM (active)
same,Potency,[2],326 nM (active)
same,Potency,[3],366 nM (active)
COC[C@H](C)Oc1cc(O[C@@H](C)Cc2ccccc2)cc(C(=O)Nc2ccc(C(=O)O)cn2)c1,Potency,[1],inactive
same,Potency,[2],inactive
same,Potency,[3],inactive
same,Potency,[8],inactive
C[C@@]1(F)[C@H](O)[C@@H](CO)O[C@H]1n1ccc(N)nc1=O,Potency,[1],inactive
same,Potency,[2],inactive
CN(Cc1nccs1)c1ncnc2ccc(-c3ccc4c(c3)OCO4)cc12,Potency,[1],inactive
same,outcome,[9],inactive
same,Potency,[10],11500 nM (active)
same,activity,[4],-82.4%
same,Potency,[5],24100 nM (active)
same,activity,[6],-71.7%
same,activity,[7],-84.4%
same,Potency,[8],inactive
